The values that follow come from ChEMBL document CHEMBL3988442, “University of Dundee, Small-Polar-MMV Screening Library” (2021).

The whole screen tested about 67,000 compounds, of which about 300 (0.45%) showed an effect of 50% or more. The sample as a whole holds a higher share of strong results than the screen did.

For the assay, the target named is Polyketide synthase Pks13 (Mycobacterium tuberculosis (strain ATCC 25618 / H37Rv)) (UniProt I6X8D2). The assay can be described thus: Mycobacterium tuberculosis Polyketide synthase 13 Thioesterase (PKS13). On the set-up: scale not given: in the data most compounds retested in dose-response had high values. The format is functional. The note with it: 30 µM.
Polyketide synthase Pks13 (Mycobacterium tuberculosis (strain ATCC 25618 / H37Rv)), sequence (I6X8D2 whole entry): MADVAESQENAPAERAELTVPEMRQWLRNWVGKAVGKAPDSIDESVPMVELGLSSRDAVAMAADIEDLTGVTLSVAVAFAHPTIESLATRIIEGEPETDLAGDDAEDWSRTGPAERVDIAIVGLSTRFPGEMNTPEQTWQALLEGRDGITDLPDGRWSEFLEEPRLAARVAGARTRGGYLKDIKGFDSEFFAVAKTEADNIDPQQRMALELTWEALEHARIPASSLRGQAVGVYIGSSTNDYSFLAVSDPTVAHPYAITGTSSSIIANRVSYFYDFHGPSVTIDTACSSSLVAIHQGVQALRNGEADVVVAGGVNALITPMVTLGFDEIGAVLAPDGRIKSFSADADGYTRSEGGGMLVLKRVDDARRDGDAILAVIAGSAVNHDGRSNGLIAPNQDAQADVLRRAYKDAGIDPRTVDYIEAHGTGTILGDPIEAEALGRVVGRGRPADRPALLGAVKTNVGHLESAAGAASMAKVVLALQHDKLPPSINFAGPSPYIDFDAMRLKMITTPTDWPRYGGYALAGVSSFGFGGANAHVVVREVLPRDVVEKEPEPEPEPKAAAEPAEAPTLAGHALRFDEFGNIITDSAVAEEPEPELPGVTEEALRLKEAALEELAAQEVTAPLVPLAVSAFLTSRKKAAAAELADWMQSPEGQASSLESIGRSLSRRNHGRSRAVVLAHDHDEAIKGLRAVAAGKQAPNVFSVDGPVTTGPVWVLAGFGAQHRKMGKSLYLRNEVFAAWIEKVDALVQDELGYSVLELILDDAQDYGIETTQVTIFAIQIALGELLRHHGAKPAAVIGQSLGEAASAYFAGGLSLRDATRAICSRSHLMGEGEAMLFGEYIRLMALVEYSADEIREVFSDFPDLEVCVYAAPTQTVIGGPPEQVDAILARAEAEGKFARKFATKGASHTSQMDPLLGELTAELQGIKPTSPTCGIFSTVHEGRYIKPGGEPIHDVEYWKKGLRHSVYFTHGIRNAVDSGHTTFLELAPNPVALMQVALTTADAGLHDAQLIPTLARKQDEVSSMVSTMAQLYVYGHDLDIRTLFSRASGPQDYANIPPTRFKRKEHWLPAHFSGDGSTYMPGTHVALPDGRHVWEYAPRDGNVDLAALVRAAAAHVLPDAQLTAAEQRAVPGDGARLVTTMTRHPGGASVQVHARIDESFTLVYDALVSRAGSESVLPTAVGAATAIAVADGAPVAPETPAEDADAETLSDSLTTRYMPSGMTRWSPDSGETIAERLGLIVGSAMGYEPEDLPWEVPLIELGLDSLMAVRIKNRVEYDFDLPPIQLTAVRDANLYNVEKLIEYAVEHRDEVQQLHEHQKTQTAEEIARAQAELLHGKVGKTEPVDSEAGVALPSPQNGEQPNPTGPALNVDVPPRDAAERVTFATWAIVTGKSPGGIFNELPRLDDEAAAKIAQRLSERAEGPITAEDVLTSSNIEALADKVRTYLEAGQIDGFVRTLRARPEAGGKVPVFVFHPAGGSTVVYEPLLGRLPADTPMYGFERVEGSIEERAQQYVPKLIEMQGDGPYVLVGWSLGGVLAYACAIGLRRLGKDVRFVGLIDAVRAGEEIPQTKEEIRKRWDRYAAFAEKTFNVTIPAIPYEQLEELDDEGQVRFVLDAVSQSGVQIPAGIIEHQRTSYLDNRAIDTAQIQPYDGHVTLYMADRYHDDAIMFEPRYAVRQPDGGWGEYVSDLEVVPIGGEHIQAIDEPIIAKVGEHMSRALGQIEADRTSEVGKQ
Consider `N#Cc1ccc(C(=O)O)nc1/C=C/c1cccc(Cl)c1`, for which the Percent Effect worked out at 51.4%.
For `COc1cccc(C2CCCN2C(=O)c2cc3c([nH]c2=O)CCC3)c1` (stereo not given), the Percent Effect is 43.2%.
Turning to `COc1cccc(-c2cccc(CN3C[C@@H]4CC[C@H](C3)N(C)C4=O)c2)c1`, the Percent Effect was 6.34%.
For `Cc1ccnc(OC[C@]23COC[C@H]2CN(C(=O)c2cnccn2)C3)n1`, the Percent Effect was determined as -10.7%.
As to `CC(C)CNC(=O)c1cc(C2CC2)nc2c1c(C1CCCN1)nn2C` (stereo not given), the Percent Effect is -19.7%.
To `CN(C)C[C@]12COC[C@H]1CN(Cc1ccc3ccccc3n1)C2` belongs -18.2%; to `CC(=O)N1C[C@@H](c2ccsc2)[C@@H]2CN(Cc3ccccc3C)CC[C@@H]21`, -7.95%; to `Cc1cccc(OC2CCN(c3ccc(C#N)cn3)CC2)n1`, 22.3%.
Take `CN(C)C(=O)COC[C@@H]1CC[C@H]2[C@H](CCN2c2ncccn2)O1`: the Percent Effect came to -0.596%.
As to `CN1CCN2C[C@@H](CO)[C@H](c3ccccc3)[C@H]2C1`, the Percent Effect came to 1.92%.
For the molecule `O=C(NCC1CC1)[C@@H]1CCO[C@@H]2CCN(Cc3ccc(F)cc3)C[C@H]21`, the Percent Effect is -0.289%.
With `CN(C)c1ccc(CN2C[C@H]3CC[C@@H]2CN(C2CCOCC2)C3)cn1`, the Percent Effect was -33%.
In the case of `Cn1ccc(C(=O)NCc2cccc(Cn3ccnc3)c2)cc1=O`, the Percent Effect was -52%.
Regarding `Cc1cccc(CO[C@@H]2CC[C@H]3[C@H]2OCCN3Cc2nccs2)n1`, the Percent Effect is -27.1%.
With `O=C(O)c1ccc2ccc(N3CCN(CC4CC4)CC3)n2c1`, the Percent Effect was 9.49%.
With `c1csc(-c2noc(CCCN3CCCC3Cn3cncn3)n2)c1` (stereo not given), the Percent Effect was 111%.
With `c1cnc(NC[C@H]2OC[C@@H]3CCN(Cc4ccsc4)C[C@@H]32)nc1` the figure was -14%.
In the case of `CN1CCCC[C@@H]2[C@H]1[C@@H](c1ccccc1)CCN2S(=O)(=O)N1CCCC1`, the Percent Effect is -11%.
Take `CS(=O)(=O)NC[C@]12COC[C@H]1CN(C(=O)CCc1ccccc1)C2`: the Percent Effect was determined as -0.91%.
As for `Cc1c(C(=O)N2CCOCC2)nnn1-c1ccc2ncccc2c1`, the Percent Effect stood at 67.3%.
For the molecule `Cn1ccc(C(=O)NCc2ccc(CN3CCCC3)cc2)cc1=O`, the Percent Effect was -2.41%.
With `CCN(Cc1nc2c(cnn2C)c(=O)[nH]1)c1cccc(F)c1` the figure was -8.73%; with `COCCOCC(=O)N1C[C@H]2CC[C@@H]1CN(C1Cc3ccccc3C1)C2`, -22.6%; with `O=c1[nH]c2cc3c(cc2cc1CN1CCCC1c1ccccn1)OCO3` (stereo not given), 78.6%.
As for `CCc1nnc(Nc2cccc(C3CCN(C(C)=O)CC3)n2)s1`, the Percent Effect turned out to be 86.9%.
For `Cc1ccc(N2CC[C@H]3O[C@@H](C(=O)N4CCCCO4)CC[C@H]32)nn1`, the Percent Effect was 14.6%.
Consider `Cc1noc(C)c1CN1C[C@@H]2CCCO[C@@H]2[C@H](NS(C)(=O)=O)C1`, for which the Percent Effect is -27.6%.
Consider `CCN(Cc1nc2c(cnn2C)c(=O)[nH]1)c1ccccc1`, for which the Percent Effect stood at 66.8%.
As to `O=c1c(NCCCO)c(N2CCN(c3ccccc3)CC2)c1=O`, the Percent Effect is 4.71%.
As to `COC[C@H]1CC[C@H]2[C@H](CCN2S(=O)(=O)c2ccccc2)O1`, the Percent Effect is 4.33%.
In the case of `CCCS(=O)(=O)N1C[C@H]2C[C@H](C(=O)N3CCOCC3)[C@@H](C1)O2`, the Percent Effect turned out to be -22.9%.
To `CO[C@@H]1CCC[C@@H](N(C)C(=O)c2cn3cc(C)ccc3n2)[C@H]1O` belongs -3.51%; to `O=C(NCC1CC1)[C@H]1C[C@@H]2CCN(Cc3nccs3)C[C@@H]2O1`, -42.1%; to `CCc1ccc(CN2CC[C@@H]3CN(S(C)(=O)=O)CCO[C@@H]3C2)o1`, -6.54%.
With `COCCN1C[C@@H]2CN(c3ncc(F)cn3)C[C@@H]2C1=O`, the Percent Effect is -5%.
For `CN(C)C(=O)c1nc(-c2ccc(S(C)(=O)=O)cc2)c2cnccn12`, the Percent Effect is 9.33%.
As to `O=C(Cc1cccc(F)c1)N1CCc2ncnc(NC3CC3)c2CC1`, the Percent Effect worked out at 121%.
As to `CN(C)C[C@@H]1CCC[C@@H]2CN(c3cccnc3)C[C@@H]21`, the Percent Effect was -20.9%.
As to `Cc1cc(Cn2c(=O)c3c(C(F)(F)F)cc(C)nc3n2C)on1`, the Percent Effect was 3.92%.
To `Cc1cc(F)ccc1C(=O)N1C[C@@H]2COC[C@]2(CN(C)C)C1` belongs -28.5%; to `Cc1cc(S(=O)(=O)Nc2cccc(OC(F)F)c2)sc1C(=O)O`, 72.8%; to `Cn1c(NCCC(=O)N2CCCC2)c(C#N)c(=O)n(C)c1=O`, 1.71%.
`CN(C)C(=O)c1cc2c(nc1NCC1CC1)CCN(CC1CC1)CC2`: the Percent Effect is -12.7%.
With `O=S(=O)(NCC1CCN(c2cnccn2)CC1)c1cccs1` the figure was 45.5%; with `COCCN1C(=O)[C@]2(CC[C@@H]3CN(C(=O)NCC(C)C)C[C@@H]32)N=C1C`, -6.17%.
As for `O=C1CC[C@H]2[C@H](CCN2c2ccccn2)N1CC1CCOCC1`, the Percent Effect was -8.5%.
On to `CC(C)N1C(=O)CO[C@H]2CCN(C(=O)c3ccc4c(c3)CCC4)CC[C@@H]21`, for which the Percent Effect was found to be 13%.
`O=C(C[C@H]1[C@H]2CN(c3ncccn3)C[C@@H]12)Nc1cccnc1`: the Percent Effect is -4.86%.
Regarding `C[C@H]1C[C@H]2CN(S(=O)(=O)c3ccc(F)cc3)CC[C@@H]2O1`, the Percent Effect came out at -20.4%.
With `CCN1CCc2cc(C(=O)N(C)C)c(NCC3CC3)nc2CC1` the figure was -12.5%; with `Fc1cnc(N2CCO[C@H]3CN(CC4CCCC4)C[C@H]32)nc1`, -14.5%; with `CC(NC(=O)NCC(C)(C)C(N)=O)c1nc(-c2ccccc2)cs1` (stereo not given), 55.9%.
For the molecule `Cn1cc(-c2ccnc(NCC3CCN(Cc4ccccc4)C3)n2)cn1` (stereo not given), the Percent Effect was found to be 60.9%.
In the case of `O=c1[nH]c(NC2CCCC2)nc2nccc(-c3cccs3)c12`, the Percent Effect turned out to be 72.5%.
Take `CCN1CCN(C(=O)c2cnc3c(cnn3C3CCCC3)c2)CC1`: the Percent Effect was 2.83%.
With `Cn1c(Cn2ncc(N3CCCCC3)cc2=O)nc2ccccc21`, the Percent Effect worked out at 91%.
As for `CCc1cc(C(=O)N2CCC(c3cc4ncccc4cn3)CC2)no1`, the Percent Effect was -21.6%.
For the molecule `CC(C)(C)c1nc(CNc2ccccc2SCCC(N)=O)cs1`, the Percent Effect came to 6.99%.
With `Cc1cc(CN(C)C(=O)c2ccc(N(C)C)nc2)no1` the figure was -10.8%; with `CSc1nccc(N2CCC3(CCCN(CC4CC4)C3)C2)n1` (stereo not given), -0.995%; with `Cn1ccnc1C(=O)N1C[C@@H]2CCN(c3cnccn3)C[C@@H]2C1`, 124%.
As to `CCCN1CCN(C(=O)c2ccnc(N)c2)[C@H]2CS(=O)(=O)C[C@H]21`, the Percent Effect was -5.18%.
To `O=C(Nc1cc(CSCCO)ccn1)c1ccc(Cl)o1` belongs 62%; to `c1cc(CN2CCO[C@H]3[C@H](OCCN4CCCC4)CC[C@@H]32)ccn1`, -11.4%.
For the molecule `Cc1occc1C(=O)N1C[C@@H]2CCCO[C@@H]2[C@H](NC(=O)CC2CC2)C1`, the Percent Effect is -0.923%.
To `CN(C)C(=O)c1cn[nH]c1C1(C)CCCN(Cc2ccccn2)C1` (stereo not given) belongs -25%; to `CC1(C)Cc2ccccc2-c2nc(NCCCO)[nH]c(=O)c21`, 62.7%; to `Cc1ncc2c(n1)CN(CC1CCCCO1)CC2` (stereo not given), -13.3%.
On to `NC(=O)C1CCN(c2nc3nccc(-c4ccccc4)c3c(=O)[nH]2)CC1`, for which the Percent Effect is -5.28%.
For `O=C(NC[C@H]1C[C@@H]2CN(C(=O)c3ccno3)C[C@@H]2O1)C1CCC1`, the Percent Effect came out at -26.6%.
